Test results: PubChem BioAssay
Results filed as inconclusive are left out. Activity calls are given as the source filed them.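 How the source made its calls, unless noted: active means RAM network inhibition above 8.4% in each of two replicates, 3 SD over the compound average; inconclusive means above 8.4% inhibition in only one replicate; inactive means 8.4% inhibition or less in each replicate.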

Tests used:
[1] = reducers of endogenous Her2 protein level, primary screen, SKBR3 breast tumor cells, AlphaScreen, ATP viability (AID 461;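 active means Her2 level under about 52% in both replicate screens, with viability over 70% of control, limit read from the data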;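 on Her2 level: lower value means less Her2 protein in the cells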;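 on viability: percent of carrier control wells set as 100% viability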); conditions: 18-24 h, measured here: SKBR3 viability, ATP luminescence, at 10 µM
[2] = target: Receptor tyrosine-protein kinase erbB-2 (Homo sapiens) (UniProt P04626); assay: as above; conditions: 18-24 h, at 10 µM, stronger effect = lower value
[3] = SK-BR-3 cell growth inhibitors, pilot screen, 24 h, human (AID 572;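 active means viability at or below 10% of carrier control in both of two separate runs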;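 further: compound exposure lasted between 18 and 24 h rather than exactly 24 h; 100% = carrier-treated control wells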); conditions: SK-BR-3 viability, CellTiter-Glo luminescence, at 10 µM, stronger effect = lower value
[4] = HUVEC growth inhibition – cell-based, human, primary screen (AID 575;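 active means viability at or below 30% in both replicate assays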;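 further: 100% = median of untreated cell wells with 0.1% DMSO on each plate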); conditions: HUVEC proliferation, CellTiter-Glo luminescence, 72 h; at 10 µM; stronger effect = lower value
[5] = growth inhibitors of H69AR lung tumor, primary screen, human, duplicate replicates (AID 580;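 active means viability at or under a set limit in both replicates, limit being median viability minus 3 SD, cut at about 48% in these data, passing the limit was not always enough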;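 further: 100% = mean luminescence of untreated wells and 0% = no signal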); conditions: H69AR lung tumor cells viability, ATP luminescence, 72 h; at 10 µM; stronger effect = lower value
[6] = reversal of MRP1-mediated doxorubicin resistance, pilot screen, H69AR cells, doxorubicin co-treatment (AID 601;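 active means viability loss from added drug above about 55%, and viability with drug at most 40%, in both replicates, limit read from the data, passing the limit was not always enough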); conditions: CellTiter-Glo, 72 h, at 10 µM; for differential viability (reversal): stronger effect = higher value
[7] = 384-well plate pilot, post-Golgi transport modulator project, inhibition of yeast transport mutant growth (AID 636; in the data active means inhibition above about 31%); conditions: absorbance 615 nm, about 18 h, stronger effect = higher value
[8] = growth suppression of yeast trafficking mutant, preliminary HTS, modulators of trafficking downstream of Golgi apparatus project, 1536-format plate, OD 615 nm (AID 637; in the data active means inhibition above about 30%); conditions: yeast transport mutant growth, absorbance 615 nm, 18 h; stronger effect = higher value
[9] = OD615 S. cerevisiae growth inhibition, permissive medium, pilot counter-assay, permissive growth control for S. cerevisiae lifespan shortening project (AID 705;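 active means growth inhibition above 25% in both replicates, a cutoff set 3 SD above the mean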); conditions: OD615, 24 h, at 10 µM, stronger effect = higher value
[10] = Restrictive medium S. cerevisiae growth inhibition, OD615, pilot screen of yeast lifespan reduction project, restrictive growth control (AID 706;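 active means growth inhibition above a set limit, 3 SD over mean compound inhibition, in both replicates, cut at about 43% in these data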;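 further: modified DeaD lifespan yeast strain shifted to restrictive glucose medium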); conditions: OD615, 48 h, at 10 µM, stronger effect = higher value
[11] = viability gain of MRP-1-high H69AR cells under doxorubicin, pilot screen, MRP-1 activator project, CellTiter-Glo, duplicate (AID 807;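 active means viability increase at or above a cutoff of the median across tested compounds plus 3 SD, cut at about 8.5% in these data, passing the limit was not always enough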;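 further: compound pretreatment 18-22 h then 72 h combined with doxorubicin; 0% = doxorubicin alone and 100% = vehicle without doxorubicin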); conditions: H69AR viability with doxorubicin, CellTiter-Glo luminescence; at 10 µM; stronger effect = higher value
[12] = growth suppression of beta-catenin knockout HCT116, pilot screen, human colon tumor cells (AID 823;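 active means cell viability at or below a set limit in both duplicate runs, the limit being the all-compound median minus 4 SD, cut at about 23% in these data, passing the limit was not always enough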;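 further: 0% = wells killed by 20 µM Hyamine and 100% = untreated DMSO cell wells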); conditions: CellTiter-Glo, 60 h, at 10 µM, stronger effect = lower value
[13] = growth suppression of PTEN-deleted HCT116, pilot screen, cell-based, HCT116 clonal line, CellTiter-Glo (AID 824;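 active means viability at or below 27.92% in each of two runs, the all-compound median minus 4 SD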;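 further: 0% = 20 µM Hyamine control and 100% = vehicle cell control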); conditions: 60 h, at 10 µM, stronger effect = lower value
[14] = inhibitors of the yeast RAM network, pilot screen, dse1pr::URA3 reporter, 5-FOA selection (AID 869;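 active means inhibition over a set limit, the all-compound mean plus 3 SD, in both replicate runs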;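 further: 0% = DMSO wells with no growth and 100% = 10 µM 1-NA-PP1 with full growth; RAM network block rescues cells from 5-FOA so hits raise OD615 growth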); conditions: S. cerevisiae dse1pr::URA3 5-FOA growth, OD615, 2 d; at 10 µM; stronger effect = higher value; strain carries analog-sensitive mutant Cbk1 kinase
[15] = RAM signaling pathway blockade in yeast – S. cerevisiae, Pdr1DBD-CYC8 efflux-inhibited sensitized strain, primary screen (AID 1298);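 further: 0% = DMSO untreated cells without growth and 100% = 10 µM 1-NA-PP1 full growth; higher means more yeast growth rescued from 5-FOA killing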; conditions: S. cerevisiae cbk1-as DSE1-URA3 strain, 5-FOA growth OD615, 2 d; at 50 µM; stronger effect = higher value
[16] = H69AR cells + 2 uM doxorubicin, measured here: viability with 2 uM doxorubicin, stronger effect = lower value
[17] = H69AR cells, compound alone cytotoxicity

Receptor tyrosine-protein kinase erbB-2 (Homo sapiens), sequence (P04626 whole entry, looked up): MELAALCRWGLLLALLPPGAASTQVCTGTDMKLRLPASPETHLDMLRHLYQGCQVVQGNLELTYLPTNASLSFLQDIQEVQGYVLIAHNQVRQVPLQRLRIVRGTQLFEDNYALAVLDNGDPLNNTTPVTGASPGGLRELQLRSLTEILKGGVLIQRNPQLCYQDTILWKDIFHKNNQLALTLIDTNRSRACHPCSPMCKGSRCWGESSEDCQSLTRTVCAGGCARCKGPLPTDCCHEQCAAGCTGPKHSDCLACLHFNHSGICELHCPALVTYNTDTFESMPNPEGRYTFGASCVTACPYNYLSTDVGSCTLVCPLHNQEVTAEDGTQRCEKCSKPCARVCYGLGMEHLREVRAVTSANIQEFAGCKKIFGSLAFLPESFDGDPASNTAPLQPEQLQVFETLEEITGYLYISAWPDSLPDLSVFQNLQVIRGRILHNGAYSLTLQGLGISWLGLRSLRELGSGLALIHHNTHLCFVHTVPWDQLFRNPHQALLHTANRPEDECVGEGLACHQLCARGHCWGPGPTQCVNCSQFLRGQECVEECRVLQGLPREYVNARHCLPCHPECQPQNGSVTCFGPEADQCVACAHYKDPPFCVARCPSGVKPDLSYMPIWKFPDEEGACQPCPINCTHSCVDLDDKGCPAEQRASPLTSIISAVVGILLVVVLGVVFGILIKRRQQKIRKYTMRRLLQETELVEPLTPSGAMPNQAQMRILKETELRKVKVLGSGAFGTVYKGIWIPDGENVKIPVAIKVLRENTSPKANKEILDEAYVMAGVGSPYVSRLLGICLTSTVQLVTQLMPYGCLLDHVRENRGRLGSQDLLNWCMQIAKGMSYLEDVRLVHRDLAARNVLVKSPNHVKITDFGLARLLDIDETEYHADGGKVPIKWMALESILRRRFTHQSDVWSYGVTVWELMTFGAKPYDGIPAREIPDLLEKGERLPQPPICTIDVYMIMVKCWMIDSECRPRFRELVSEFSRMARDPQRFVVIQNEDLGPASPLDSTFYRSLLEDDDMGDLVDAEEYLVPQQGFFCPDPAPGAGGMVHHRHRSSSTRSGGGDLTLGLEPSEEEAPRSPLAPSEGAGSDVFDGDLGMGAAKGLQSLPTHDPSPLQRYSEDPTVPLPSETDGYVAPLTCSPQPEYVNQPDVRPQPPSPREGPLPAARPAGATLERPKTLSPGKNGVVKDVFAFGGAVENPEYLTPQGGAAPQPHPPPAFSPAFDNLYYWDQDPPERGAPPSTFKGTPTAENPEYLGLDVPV

Compound | viability [1] [%] | Her2 level [2] | viability [3] | viability [4] | viability [5] | differential viability (reversal) ([6]; H69AR cells + 2 uM doxorubicin) | viability [6, 16] [%] | viability [6, 17] [%] | inhibition [7] | inhibition [8] | growth inhibition [9] | growth inhibition [10] | viability increase [11] | viability [12] | viability [13] | inhibition [14] | RAM network inhibition [15]
Cc1nc2ccc(C(=O)c3ccccc3)cc2[nH]1 | 102 | 82% (inactive) | 102% (inactive) | 110% (inactive) | 94.2% (inactive) | 2.49% (inactive) | 91.7 | 94.2 | -3.64% (inactive) | 0.33% (inactive) | -6.26% (inactive) | 2.11% (inactive) | 0.26% (inactive) | 99.4% (inactive) | 100% (inactive) | 1.42% (inactive) | 5% (inactive)
CCOC(=O)Nc1ccc2c(c1)N(C(=O)OCCN(C)C)c1ccccc1CC2 | 94.5 | 100% (inactive) | 94.5% (inactive) | 77.5% (inactive) | 90.2% (inactive) | 12.4% (inactive) | 77.7 | 90.2 | -7.07% (inactive) | -9.02% (inactive) | -10.3% (inactive) | -0.265% (inactive) | -4.23% (inactive) | 73.5% (inactive) | 78.8% (inactive) | 1.89% (inactive) | 2.2% (inactive)
COc1ccccc1NC(=O)C1(C)Cc2ccccc2C(=O)O1 (stereo not drawn) | 106 | 108% (inactive) | 106% (inactive) | 102% (inactive) | 91.7% (inactive) | 2.89% (inactive) | 88.8 | 91.7 | -2.82% (inactive) | 0.67% (inactive) | -6.73% (inactive) | 5.93% (inactive) | -0.93% (inactive) | 107% (inactive) | 99.8% (inactive) | 1.77% (inactive) | 5.4% (inactive)
CC1CCCN(C(=O)C23CCC(C)(C(=O)C2)C3(C)C)C1 (stereo not drawn) | 99 | 92% (inactive) | 99% (inactive) | 103% (inactive) | 108% (inactive) | 15.3% (inactive) | 92.6 | 108 | -2.43% (inactive) | -3.17% (inactive) | -7.46% (inactive) | -8.69% (inactive) | -2.08% (inactive) | 97.7% (inactive) | 102% (inactive) | -0.565% (inactive) | 4.55% (inactive)
C=CCSc1nc(N)c2c(C)c(C)sc2n1 | 98.5 | 70.5% (inactive) | 98.5% (inactive) | 86.5% (inactive) | 88% (inactive) | 4.54% (inactive) | 83.5 | 88 | -0.52% (inactive) | -8.33% (inactive) | -10.6% (inactive) | -14% (inactive) | -3.58% (inactive) | 95.3% (inactive) | 92.4% (inactive) | 0.34% (inactive) | 8.79% (inactive)
CCOC(=O)N1CCC(N2C(=O)c3ccccc3C2Nc2ccccc2C)CC1 (stereo not drawn) | 95.5 | 96.5% (inactive) | 95.5% (inactive) | 84% (inactive) | 79.8% (inactive) | 32% (inactive) | 47.8 | 79.8 | -5.2% (inactive) | -8.5% (inactive) | -16.1% (inactive) | -23.2% (inactive) | -4.35% (inactive) | 88.2% (inactive) | 82.5% (inactive) | 2.58% (inactive) | 7.43% (inactive)
CCOc1cccc(C(=O)N2CCCCC2c2cccnc2)c1 (stereo not drawn) | 98.5 | 96.5% (inactive) | 98.5% (inactive) | 101% (inactive) | 110% (inactive) | 10.3% (inactive) | 99.6 | 110 | -0.93% (inactive) | -1.13% (inactive) | -4.46% (inactive) | -2.66% (inactive) | -1.99% (inactive) | 101% (inactive) | 95.2% (inactive) | 0.635% (inactive) | 1.95% (inactive)
CC1(C)CC(=O)C(C=NCC2CCNCC2)=C(O)C1 | 104 | 117% (inactive) | 104% (inactive) | 106% (inactive) | 93.8% (inactive) | -4.75% (inactive) | 98.5 | 93.8 | 1.04% (inactive) | 1.67% (inactive) | -20.1% (inactive) | -16.9% (inactive) | -1.11% (inactive) | 92.2% (inactive) | 92.3% (inactive) | 2.66% (inactive) | 6.82% (inactive)
CCCc1cc(C(=O)Nc2sc3c(c2C#N)CCC3)no1 | 86.5 | 77.5% (inactive) | 86.5% (inactive) | 58% (inactive) | 29.8% (active) | -25.9% (inactive) | 55.6 | 29.8 | -2.05% (inactive) | -4.5% (inactive) | 4.12% (inactive) | 0.215% (inactive) | -2.05% (inactive) | 92.2% (inactive) | 87.1% (inactive) | -0.06% (inactive) | -1.49% (inactive)
CC1(C)NC(=O)N(CC(O)COc2cccc(F)c2)C1=O (stereo not drawn) | 97 | 112% (inactive) | 97% (inactive) | 110% (inactive) | 101% (inactive) | 1.67% (inactive) | 99.8 | 101 | 3.73% (inactive) | -1% (inactive) | -3.19% (inactive) | -1.89% (inactive) | -0.02% (inactive) | 99.9% (inactive) | 97.9% (inactive) | 1.2% (inactive) | 1.81% (inactive)
CC1CCCN(S(=O)(=O)c2coc(C(N)=O)c2)C1 (stereo not drawn) | 87.5 | 119% (inactive) | 87.5% (inactive) | 82.6% (inactive) | 94.6% (inactive) | -23.4% (inactive) | 118 | 94.6 | -0.51% (inactive) | 1% (inactive) | -19.2% (inactive) | -4.31% (inactive) | -0.1% (inactive) | 108% (inactive) | 99.5% (inactive) | 1.33% (inactive) | 2.99% (inactive)
CN(C)CCNc1oc(-c2ccccc2F)nc1C#N | 93 | 94% (inactive) | 93% (inactive) | 87.4% (inactive) | 105% (inactive) | 14.7% (inactive) | 90.3 | 105 | -4.27% (inactive) | 3.77% (inactive) | -13.7% (inactive) | -6.7% (inactive) | 1.17% (inactive) | 107% (inactive) | 107% (inactive) | 1.36% (inactive) | 1.9% (inactive)
Cc1cc(C)c(NC(=O)Cn2cc3c(n2)CCCC3)c(C)c1 | 87.5 | 103% (inactive) | 87.5% (inactive) | 104% (inactive) | 96.5% (inactive) | -3.94% (inactive) | 100 | 96.5 | -6% (inactive) | 5.74% (inactive) | 6.13% (inactive) | 12.4% (inactive) | -0.84% (inactive) | 109% (inactive) | 94.9% (inactive) | 2.3% (inactive) | 4.34% (inactive)
COc1nc(Oc2ccc(=O)n(C)n2)nc(N(C)C)n1 | 81 | 107% (inactive) | 81% (inactive) | 88.5% (inactive) | 92.7% (inactive) | -2.47% (inactive) | 95.1 | 92.7 | 1.67% (inactive) | -9% (inactive) | -3.33% (inactive) | 0.62% (inactive) | 0.29% (inactive) | 95.2% (inactive) | 101% (inactive) | 2.61% (inactive) | 1.59% (inactive)
CCn1c(-c2cc(Br)ccc2O)n[nH]c1=S | 99 | 88.5% (inactive) | 99% (inactive) | 107% (inactive) | 98% (inactive) | 0.39% (inactive) | 97.6 | 98 | -4.59% (inactive) | 3.02% (inactive) | -10% (inactive) | -14.2% (inactive) | -1.24% (inactive) | 98.9% (inactive) | 96.8% (inactive) | 1.45% (inactive) | 0.78% (inactive)
Cc1cc(C)nc(NC2=NCC(=O)N2c2ccccc2Br)n1 | 93 | 93.5% (inactive) | 93% (inactive) | 101% (inactive) | 89.8% (inactive) | -10.2% (inactive) | 100 | 89.8 | -7.07% (inactive) | -2.33% (inactive) | -2.53% (inactive) | 4.3% (inactive) | -0.37% (inactive) | 95.4% (inactive) | 100% (inactive) | 2.06% (inactive) | 8.53% (inactive)
CSCCC(N=CC1=C(O)CC(C)(C)CC1=O)C(=O)O (stereo not drawn) | 100 | 139% (inactive) | 100% (inactive) | 99.4% (inactive) | 87.2% (inactive) | -2.07% (inactive) | 89.3 | 87.2 | -3.21% (inactive) | -6% (inactive) | 1.4% (inactive) | 1.57% (inactive) | 0.34% (inactive) | 93.9% (inactive) | 99.9% (inactive) | 0.65% (inactive) | 4.91% (inactive)
COc1ccc(-c2nc(C)c(C(C)=O)n2O)cc1OC | 89 | 112% (inactive) | 89% (inactive) | 91% (inactive) | 94.9% (inactive) | 9.6% (inactive) | 85.3 | 94.9 | -2.05% (inactive) | -8.33% (inactive) | -5.41% (inactive) | 6.06% (inactive) | -1.91% (inactive) | 96.5% (inactive) | 90.1% (inactive) | 1.42% (inactive) | 2.4% (inactive)
Cc1cccc(N2CCN(C(=O)c3cc4ccccc4oc3=O)CC2)c1C | 90.5 | 116% (inactive) | 90.5% (inactive) | 98.6% (inactive) | 100% (inactive) | 8.08% (inactive) | 92 | 100 | -6.53% (inactive) | -7.67% (inactive) | -4.18% (inactive) | -0.595% (inactive) | 1.65% (inactive) | 88.5% (inactive) | 94.3% (inactive) | 0.78% (inactive) | -1.13% (inactive)
